From PubChem
Compounds with a hit are over-represented: about 0.83% of the library has one in this group of screens.
NR5A2 inv ag = NR5A2 inverse agonism in reporter assay; inhibition, % at 3.6 µM; AID 602396; O00482; 360,000 compounds, 0.13% hits; HEK293T StAR-luciferase reporter, LRH-1 transfected, 24 h;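 active means inhibition above the mean inhibition of all tested compounds plus 3 SD, cut at about 73% in these data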
Target sequence (O00482 whole entry, looked up): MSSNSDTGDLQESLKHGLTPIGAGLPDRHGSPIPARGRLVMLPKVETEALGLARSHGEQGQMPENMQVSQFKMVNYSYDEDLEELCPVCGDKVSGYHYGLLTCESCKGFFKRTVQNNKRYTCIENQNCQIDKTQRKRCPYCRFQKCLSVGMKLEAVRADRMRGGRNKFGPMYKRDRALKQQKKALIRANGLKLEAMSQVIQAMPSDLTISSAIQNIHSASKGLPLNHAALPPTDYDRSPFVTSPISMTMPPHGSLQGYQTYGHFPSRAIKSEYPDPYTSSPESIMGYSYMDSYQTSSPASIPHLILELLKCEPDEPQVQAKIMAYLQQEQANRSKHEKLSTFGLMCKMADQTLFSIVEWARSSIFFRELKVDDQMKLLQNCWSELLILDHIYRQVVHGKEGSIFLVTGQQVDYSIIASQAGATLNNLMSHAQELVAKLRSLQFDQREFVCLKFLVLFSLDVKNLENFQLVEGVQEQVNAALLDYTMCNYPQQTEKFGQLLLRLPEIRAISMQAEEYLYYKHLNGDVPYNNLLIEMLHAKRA
SRC1 inh = inhibits human SRC1 coactivator; inhibition, % at 3.6 µM; AID 588354; 360,000 compounds, 0.12% hits; HEK293 GAL4-SRC1 luciferase reporter, luminescence;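 active means inhibition above the campaign mean plus 3 SD, with each screening campaign given its own cutoff, cut at about 60% in these data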
SRC2 inh = inhibits human steroid receptor coactivator 2; HEK293 GAL4-SRC2 luciferase reporter, luminescence; inhibition, % at 9 µM; 370,000 compounds, 0.17% hits; AID 651957;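 active means inhibition above the mean inhibition of all tested compounds plus 3 SD, set per campaign, cut at about 52% in these data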
COUP-TFII inh = blocks human COUP-TFII nuclear receptor; 370,000 compounds, 0.7% hits; HEK293T NGFI-A luciferase reporter, luminescence; P24468; inhibition, % at 8.6 µM;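 active means inhibition above a per-plate cutoff, mean inhibition of test wells between control levels plus 3 SD, cut at about 38% in these data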;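 further: cells cotransfected with COUP-TFII expression vector driving the NGFI-A reporter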
NCOA3 inh = human NCOA3 inhibition. Q9Y6Q9. HEK293 GAL4-SRC3 luciferase reporter, luminescence. inhibition, % at 3.6 µM. 360,000 compounds, 0.17% hits. AID 588352;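 active means inhibition above a per-campaign cutoff, the mean of all compounds plus 3 SD, cut at about 60% in these data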;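 further: higher means less SRC3-driven luciferase light from the GAL4 reporter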
Numbers stand for hits.

For CC(C)(C)C(=O)N1CCC[C@]2(CC[C@H](CCC#N)O2)C1 the results were SRC2 inh inactive and COUP-TFII inh inactive.
For COc1cccc(/C=N/Nc2ncnc(Cl)c2N)c1O the results were NR5A2 inv ag inactive, SRC1 inh inactive, SRC2 inh inactive, COUP-TFII inh inactive and NCOA3 inh 66.
`Cc1cc([N+](=O)[O-])nn1Cc1ccc(C(=O)N/N=C/c2ccc(O)cc2O)cc1` gave NR5A2 inv ag inactive, SRC1 inh inactive, SRC2 inh inactive, COUP-TFII inh inactive and NCOA3 inh 77.0.
For CC(=O)N(Cc1ccc(F)cc1)C1=C(NCCc2ccccc2)C(=O)c2ccccc2C1=O the results were NR5A2 inv ag inactive, SRC1 inh inactive, SRC2 inh inactive, COUP-TFII inh 55.4 and NCOA3 inh inactive.
`CCc1ccc(-c2nc(CSCC(=O)NC3CC3)c(C)o2)cc1` gave NR5A2 inv ag inactive, SRC1 inh inactive, SRC2 inh 56, COUP-TFII inh inactive and NCOA3 inh inactive.
Cc1cccc(NC(=S)NNc2ncc(C(F)(F)F)cc2Cl)c1 was read as NR5A2 inv ag inactive, SRC1 inh inactive, SRC2 inh inactive, COUP-TFII inh inactive and NCOA3 inh inactive.
COc1cccc2c1C(=O)c1c(O)c3c(c(O)c1C2=O)C[C@@](O)(C(=O)CO)C[C@@H]3O[C@H]1C[C@H](N)[C@@H](O)[C@H](C)O1 was read as NR5A2 inv ag 89.4, SRC1 inh inactive and NCOA3 inh inactive.
For CCc1ccc(S(=O)(=O)/N=C2/C=C(Sc3ncn[nH]3)C(=O)c3ccccc32)cc1 the results were NR5A2 inv ag 95, SRC1 inh 83 and NCOA3 inh 88.
COc1cccc(N(C(=O)CCl)C(C(=O)NCCc2ccccc2)c2cccs2)c1 (stereo unspecified) was read as NR5A2 inv ag inactive, SRC1 inh inactive, SRC2 inh 61.4, COUP-TFII inh inactive and NCOA3 inh 68.1.
`OCC1OC(n2cnc3c(NCc4ccccc4O)ncnc32)C(O)C1O` (stereo unspecified) gave NR5A2 inv ag 89.7, SRC1 inh inactive, SRC2 inh inactive, COUP-TFII inh inactive and NCOA3 inh 61.7.
`O=C(NCc1ccccc1)[C@@H]1CCCN1C(=O)[C@H]1CCCN1C(=O)C1CCCCC1` gave SRC2 inh inactive and COUP-TFII inh inactive.
`CCCC(=O)NC(c1ccc(C)cc1)c1ccc2cccnc2c1O` (stereo unspecified) gave NR5A2 inv ag 85, SRC1 inh 65 and NCOA3 inh 68.
Cc1ccc(-c2nc3ncccn3c2NC(=O)Nc2ccc(OC(F)(F)F)cc2)cc1 was read as SRC2 inh inactive and COUP-TFII inh inactive.
O=C(O)CCC(=O)Nc1cccc(-c2csc(-c3ccccc3)n2)c1 was read as NR5A2 inv ag inactive, SRC1 inh inactive, SRC2 inh 52.5, COUP-TFII inh inactive and NCOA3 inh inactive.
Screening COc1cc(C#Cc2c(-c3cncn3C)n(C)c3ccc(-c4cnc(N5CCOCC5)nc4)cc23)cc(OC)c1 returned NR5A2 inv ag inactive, SRC1 inh inactive, SRC2 inh inactive, COUP-TFII inh inactive and NCOA3 inh inactive.
`CC(=O)NC1CCCCN(C(C)C)C1=O` (stereo unspecified) gave SRC2 inh inactive and COUP-TFII inh inactive.
For O=S(=O)(Nc1cc(Sc2cccc3cccnc23)c(O)c2ccccc12)c1ccccc1 the results were SRC2 inh 94.9 and COUP-TFII inh inactive.
For COc1ccc(C2C(C(=O)N3CCN(c4ccccc4C)CC3)CC(=O)N2c2ccc(OC)cc2)cc1 (stereo unspecified) the results were SRC2 inh inactive and COUP-TFII inh inactive.
`Cc1ccc(-c2cc(-c3nnc(SCC(=O)Nc4nccs4)n3N)[nH]n2)cc1` gave SRC2 inh inactive and COUP-TFII inh inactive.
`O=C(Nc1ccc(F)c(Cl)c1)c1cc(C2CCCCN2C(=O)c2ccc(Cl)cc2)on1` (stereo unspecified) gave NR5A2 inv ag inactive, SRC1 inh inactive, SRC2 inh inactive, COUP-TFII inh inactive and NCOA3 inh inactive.
`C[C@H]1[C@@H](OC(=O)NCc2ccccc2Cl)CC[C@@]23CCCN2C(=O)CCC[C@@H]13` gave COUP-TFII inh inactive.
`CCOc1ccc(-n2c(C)c(C(C)=O)c3cc(O)ccc32)cc1` gave NR5A2 inv ag inactive, SRC1 inh 61, SRC2 inh inactive, COUP-TFII inh inactive and NCOA3 inh inactive.
